Where “and” joins values, the source holds several entries; their conditions need not be identical. Equal values may be shown once. Records with an inconclusive call do not appear. More than one record can exist for a structure, and the calls need not agree. Calls of active or inactive are those of the source. Rule for the calls, unless noted: active = hit-call score of the fitted dose curve at least 0.9, where 1 is the maximum; inconclusive = response in the unintended direction; inactive = score below 0.9.

Sequence of Peroxisome proliferator-activated receptor gamma (Homo sapiens) (P37231 whole entry, looked up): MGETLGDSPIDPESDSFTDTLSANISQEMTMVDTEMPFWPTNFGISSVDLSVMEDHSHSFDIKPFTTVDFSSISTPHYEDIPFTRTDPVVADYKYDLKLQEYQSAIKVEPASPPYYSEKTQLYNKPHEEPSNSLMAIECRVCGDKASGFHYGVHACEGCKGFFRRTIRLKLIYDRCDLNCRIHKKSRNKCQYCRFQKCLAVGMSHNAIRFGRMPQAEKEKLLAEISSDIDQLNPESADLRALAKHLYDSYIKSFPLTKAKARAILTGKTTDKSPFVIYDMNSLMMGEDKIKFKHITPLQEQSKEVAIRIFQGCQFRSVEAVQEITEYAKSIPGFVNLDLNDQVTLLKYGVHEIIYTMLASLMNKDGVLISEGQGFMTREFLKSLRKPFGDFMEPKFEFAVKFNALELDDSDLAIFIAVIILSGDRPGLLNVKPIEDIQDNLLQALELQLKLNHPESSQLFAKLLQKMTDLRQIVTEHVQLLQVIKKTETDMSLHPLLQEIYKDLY

In the first assay the target is Retinoic acid receptor alpha (Homo sapiens) (UniProt P10276). Briefly: ATG_RARa_TRANS: Attagene TRANS-FACTORIAL HepG2 Assay for human Retinoic Acid Receptor alpha (RARa) (AID 2283005).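 For AC50: potency for increased reporter signal meaning RARa activation over DMSO.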
Sequence of Retinoic acid receptor alpha (Homo sapiens) (P10276 whole entry, looked up): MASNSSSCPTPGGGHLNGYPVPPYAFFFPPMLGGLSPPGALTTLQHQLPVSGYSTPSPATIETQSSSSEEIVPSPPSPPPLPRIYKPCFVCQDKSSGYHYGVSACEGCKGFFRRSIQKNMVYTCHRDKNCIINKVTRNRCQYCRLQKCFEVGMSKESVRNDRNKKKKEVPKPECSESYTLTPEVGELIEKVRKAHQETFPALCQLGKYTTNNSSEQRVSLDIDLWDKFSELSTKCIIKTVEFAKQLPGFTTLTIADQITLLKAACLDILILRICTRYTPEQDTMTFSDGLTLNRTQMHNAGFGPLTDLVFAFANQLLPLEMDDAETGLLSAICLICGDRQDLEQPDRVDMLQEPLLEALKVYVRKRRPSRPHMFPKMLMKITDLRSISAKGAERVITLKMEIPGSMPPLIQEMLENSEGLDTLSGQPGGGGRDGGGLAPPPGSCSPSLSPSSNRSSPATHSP
Settings: not given
In outline: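 Reporter transcripts, measured by RT-PCR with fluorescent labeling and capillary electrophoresis after 24 h dosing, reflect activity of an exogenous human RARa–GAL4 fusion in transiently transfected HepG2. Fitted for increase relative to DMSO.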
`Cc1ccccc1CO[C@@H]1C[C@@]2(C(C)C)CC[C@]1(C)O2`: the result was inactive.
What is called AC50 is the midpoint of the concentration-response curve, whichever way the signal moves. On to `ClC1=C(Cl)[C@]2(Cl)[C@@H]3[C@@H]4C[C@@H]([C@H]5O[C@@H]45)[C@@H]3[C@@]1(Cl)C2(Cl)Cl`, for which the AC50 was 0.855 µM (active).
`c1cc2ccc3cccc4ccc(c1)c2c34`: the outcome was inactive.
Same read-out and setting: in the case of `CCC(=O)O[C@H]1CC[C@H]2[C@@H]3CCC4=CC(=O)CC[C@]4(C)[C@H]3CC[C@]12C` it was “inactive”; in that of `C[C@]12CCC(=O)C=C1CC[C@@H]1[C@@H]2CC[C@]2(C)C(=O)CC[C@@H]12`, “inactive”.
As to `ClC1=C(Cl)[C@]2(Cl)[C@@H]3[C@@H](Cl)[C@H]4O[C@H]4[C@@H]3C1(Cl)C2(Cl)Cl`, the outcome was inactive.
The same measure, in the same setting: in the case of `C=CC(N)=O` it was “inactive”; in that of `CC1=C2C[C@H]3[C@@H](CC=C4C[C@@H](O)CC[C@@]43C)[C@@H]2CC[C@]12O[C@@H]1C[C@H](C)CN[C@H]1[C@H]2C`, “inactive”.

Read-out in another assay: not listed separately
Briefly: BSK_3C_Proliferation: Cell Proliferation Assessment in the BioMAP Diversity Plus: 3C Assay (AID 2283006; active = hit-call score of the fitted dose curve at least 0.9, where 1 is the maximum; inactive = score below 0.9;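 for AC50: potency may reflect either rise or fall in cell number versus DMSO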). As to conditions: primary human endothelial cells (HUVEC). In a few lines: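 Subconfluent HUVEC (3C system) cultured with chemical; relative cell number read at 48 h by sulforhodamine B total-protein staining (0.1% SRB after 10% TCA fixation, 560 nm). Bidirectional fit relative to DMSO.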
With `ClC1=C(Cl)[C@]2(Cl)[C@@H]3[C@@H]4C[C@@H]([C@H]5O[C@@H]45)[C@@H]3[C@@]1(Cl)C2(Cl)Cl`, the AC50 was 14.5 µM (active).
`c1cc2ccc3cccc4ccc(c1)c2c34`: the result was inactive.
Still for that read-out and setting: in the case of `Oc1ccc(Cl)cc1Cl` it was “inactive”; in that of `CN(C)c1nc(=O)n(C2CCCCC2)c(=O)n1C`, “inactive”.
With `C[C@]12CCC(=O)C=C1CC[C@@H]1[C@@H]2CC[C@@]2(C)[C@H]1CC[C@]2(C)O`, the AC50 was 28.8 µM (active).
For the compound `CC(c1ccc(O)cc1)(c1ccc(O)cc1)c1ccc(O)cc1`, the AC50 was 28 µM (active).
Consider `CCCN(CCC)N=O`, for which the result was inactive.
On the same count and under the same terms, the result for `C[C@]12CCC(=O)C=C1CC[C@@H]1[C@@H]2CC[C@]2(C)C(=O)CC[C@@H]12` reads “inactive”.
On to `ClC1=C(Cl)[C@]2(Cl)[C@@H]3[C@@H](Cl)[C@H]4O[C@H]4[C@@H]3C1(Cl)C2(Cl)Cl`, for which the AC50 is 11.2 µM (active).
Consider `O=S(=O)(O)C(F)(F)C(F)(F)C(F)(F)C(F)(F)C(F)(F)C(F)(F)F`, for which the result was inactive.
On the same count and under the same terms, the result for `CC(C)(O)C(=O)Nc1ccc([N+](=O)[O-])c(C(F)(F)F)c1` reads “inactive”; that for `CCC(C)(CC)c1cc(NC(=O)c2c(OC)cccc2OC)on1`, “inactive”.

The next assay has as its target Peroxisome proliferator-activated receptor gamma (Homo sapiens) (UniProt P37231). In words: ATG_PPARg_TRANS: Attagene TRANS-FACTORIAL HepG2 Assay for human Peroxisome Proliferator-activated Receptor-gamma (PPARg) (AID 2283007).
Settings: not given
In a few lines: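 Read-out: reporter mRNA induction, detected by fluorescence after RT-PCR and capillary electrophoresis. Transiently transfected human HepG2 liver cells carrying a chimeric NR-Gal4 construct were dosed for 24 h; activity was fitted upward relative to DMSO.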
For `Cc1ccccc1CO[C@@H]1C[C@@]2(C(C)C)CC[C@]1(C)O2`, the AC50 was 32.3 µM (active).
For `ClC1=C(Cl)[C@]2(Cl)[C@@H]3[C@@H]4C[C@@H]([C@H]5O[C@@H]45)[C@@H]3[C@@]1(Cl)C2(Cl)Cl`, the result was inactive.
As for `c1cc2ccc3cccc4ccc(c1)c2c34`, the compound was called inactive.
For the compound `Oc1ccc(Cl)cc1Cl`, the result was inactive.
Still for that read-out and setting: the result for `CN(C)c1nc(=O)n(C2CCCCC2)c(=O)n1C` reads “inactive”.
On the same count and under the same terms, the result for `C=CC(=O)NCNC(=O)C=C` reads “inactive”; that for `CCC(=O)O[C@H]1CC[C@H]2[C@@H]3CCC4=CC(=O)CC[C@]4(C)[C@H]3CC[C@]12C`, “inactive”; that for `CCSC(=O)N(CC)C1CCCCC1`, “inactive”.
Same read-out and setting: in the case of `C[C@]12CCC(=O)C=C1CC[C@@H]1[C@@H]2CC[C@@]2(C)[C@H]1CC[C@]2(C)O` it was “inactive”; in that of `Clc1ccc(C(Cl)(Cl)Cl)cc1`, “inactive”.
Take `CCC(C)(c1ccc(O)cc1)c1ccc(O)cc1`: the AC50 is 46.1 µM (active) and the call was inactive.
`CCOCCOC(C)=O`: the call was inactive.
In the case of `N#Cc1ccc(N(CC(N)=O)CC(F)(F)F)cc1C(F)(F)F`, the compound was classed as inactive.
On to `CC(c1ccc(O)cc1)(c1ccc(O)cc1)c1ccc(O)cc1`, for which the outcome was inactive.
The same measure, in the same setting: the result for `C[C@]12CCC(=O)C=C1CC[C@@H]1[C@@H]2CC[C@]2(C)C(=O)CC[C@@H]12` reads “inactive”.
With `CO/C=C(/C(=O)OC)c1ccccc1COc1cccc(C(F)(F)F)n1`, the AC50 is 5.74 µM (active).
With `Oc1ccc(C(c2ccc(O)cc2)(C(F)(F)F)C(F)(F)F)cc1`, the compound was classed as inactive.
`O=S(=O)(O)C(F)(F)C(F)(F)C(F)(F)C(F)(F)C(F)(F)C(F)(F)F`: the AC50 is 32.5 µM (active) and 79.5 µM (active) and 61.7 µM (active).
As to `CCOC(=O)C(O)(c1ccc(Cl)cc1)c1ccc(Cl)cc1`, the AC50 is 11.1 µM (active).
On the same count and under the same terms, in the case of `O=C(NC(=O)c1cc(F)c(F)cc1Cl)Nc1cc(F)ccc1N1CCC(C(=O)O)CC1` it was 0.954 µM (active).
As to `CCOP(=S)(OCC)SCSC(C)(C)C`, the call was inactive.
Take `Nc1ccc(-c2ccc(N)cc2)cc1`: the compound was called inactive.
Regarding `CCC(C)(CC)c1cc(NC(=O)c2c(OC)cccc2OC)on1`, the call was inactive.

The next assay deals with Nuclear receptor subfamily 1 group I member 2 (Homo sapiens) (UniProt O75469). Briefly: ATG_PXR_TRANS: Attagene TRANS-FACTORIAL HepG2 Assay for human Pregnane X Receptor (PXR) (AID 2283008).
Sequence of Nuclear receptor subfamily 1 group I member 2 (Homo sapiens) (O75469 whole entry, looked up): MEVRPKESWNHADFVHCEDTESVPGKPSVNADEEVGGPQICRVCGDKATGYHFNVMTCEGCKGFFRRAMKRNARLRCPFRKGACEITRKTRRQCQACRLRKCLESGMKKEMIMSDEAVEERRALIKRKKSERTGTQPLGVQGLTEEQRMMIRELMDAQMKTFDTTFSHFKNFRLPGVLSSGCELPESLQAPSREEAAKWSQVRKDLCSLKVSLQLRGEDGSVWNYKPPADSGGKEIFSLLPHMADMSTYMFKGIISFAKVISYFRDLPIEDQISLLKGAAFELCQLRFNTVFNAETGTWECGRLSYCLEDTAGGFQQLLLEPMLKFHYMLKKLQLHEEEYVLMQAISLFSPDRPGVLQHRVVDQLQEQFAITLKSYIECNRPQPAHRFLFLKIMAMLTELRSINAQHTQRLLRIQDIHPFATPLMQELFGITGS
Settings: not given
In outline:
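Read-out is fluorescence of labelled reporter cDNA fragments separated by capillary electrophoresis after RT-PCR and HpaI digestion. Source: HepG2 cells carrying PXR-GAL4/UAS reporter constructs, treated 24 h; activity fitted upward relative to DMSO.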
As for `Cc1ccccc1CO[C@@H]1C[C@@]2(C(C)C)CC[C@]1(C)O2`, the AC50 was 5.24 µM (active).
On the same count and under the same terms, in the case of `ClC1=C(Cl)[C@]2(Cl)[C@@H]3[C@@H]4C[C@@H]([C@H]5O[C@@H]45)[C@@H]3[C@@]1(Cl)C2(Cl)Cl` it was 2.84 µM (active).
Consider `c1cc2ccc3cccc4ccc(c1)c2c34`, for which the compound was classed as inactive.
For `CC(C)C(=O)OCC(C)(C)C(OC(=O)C(C)C)C(C)C` (configuration not stated), the AC50 was 0.483 µM (active).
Regarding `CCC(=O)O[C@H]1CC[C@H]2[C@@H]3CCC4=CC(=O)CC[C@]4(C)[C@H]3CC[C@]12C`, the AC50 is 27.8 µM (active) and the call was inactive.
As for `CCSC(=O)N(CC)C1CCCCC1`, the compound was classed as inactive.
Take `C[C@]12CCC(=O)C=C1CC[C@@H]1[C@@H]2CC[C@@]2(C)[C@H]1CC[C@]2(C)O`: the compound was classed as inactive.
Same read-out and setting: the result for `Clc1ccc(C(Cl)(Cl)Cl)cc1` reads “inactive”.
Take `CCC(C)(c1ccc(O)cc1)c1ccc(O)cc1`: the AC50 is 2.52 µM (active) [middle of 4 runs].
As to `CCOCCOC(C)=O`, the call was inactive.
Same read-out and setting: the result for `N#Cc1ccc(N(CC(N)=O)CC(F)(F)F)cc1C(F)(F)F` reads “inactive”.
In the case of `CC(c1ccc(O)cc1)(c1ccc(O)cc1)c1ccc(O)cc1`, the AC50 is 2.93 µM (active).
On to `C[C@]12CCC(=O)C=C1CC[C@@H]1[C@@H]2CC[C@]2(C)C(=O)CC[C@@H]12`, for which the AC50 was 7.27 µM (active) and 26.8 µM (active); the compound was classed as inactive.
Take `CO/C=C(/C(=O)OC)c1ccccc1COc1cccc(C(F)(F)F)n1`: the AC50 is 0.264 µM (active).
Take `Oc1ccc(C(c2ccc(O)cc2)(C(F)(F)F)C(F)(F)F)cc1`: the AC50 was 6 µM (active) [middle of 4 runs].
For `ClC1=C(Cl)[C@]2(Cl)[C@@H]3[C@@H](Cl)[C@H]4O[C@H]4[C@@H]3C1(Cl)C2(Cl)Cl`, the AC50 was 4.39 µM (active).
Consider `O=S(=O)(O)C(F)(F)C(F)(F)C(F)(F)C(F)(F)C(F)(F)C(F)(F)F`, for which the outcome was inactive.
The same measure, in the same setting: the result for `C=CC(N)=O` reads “inactive”.
Consider `CCOC(=O)C(O)(c1ccc(Cl)cc1)c1ccc(Cl)cc1`, for which the AC50 was 18.3 µM (active).
Take `CC(C)(O)C(=O)Nc1ccc([N+](=O)[O-])c(C(F)(F)F)c1`: the AC50 is 21.2 µM (active) and the compound was called inactive.
Regarding `O=C(NC(=O)c1cc(F)c(F)cc1Cl)Nc1cc(F)ccc1N1CCC(C(=O)O)CC1`, the call was inactive.
For `CCOP(=S)(OCC)SCSC(C)(C)C`, the AC50 was 3.49 µM (active) and 2.9 µM (active).
For `Nc1ccc(-c2ccc(N)cc2)cc1`, the outcome was inactive.
Turning to `CCC(C)(CC)c1cc(NC(=O)c2c(OC)cccc2OC)on1`, the AC50 is 0.692 µM (active).
Take `O=C(N[C@H]1CN2CCC1CC2)c1cc2ccoc2cn1`: the outcome was inactive.

Source of the values: PubChem BioAssay (EPA / NIEHS).
